# Source: PubChem BioAssay
# RORgamma inh: inhibitors of mouse ROR gamma transcriptional activity; P51450; Drosophila S2 Gal4-RORgamma UAS-luciferase reporter, 20 h; Potency, µM (titrated, usually from 53.6 µM), inactives show at the top dose activity change, negative = inhibition, actives largely listed as inhibitors; hit rate 5.4% among 310,000; AID 2551; note: potency is the fitted concentration of half-maximal effect; nearly all actives have a fitted effect of over 60% in size
# Target sequence (P51450 whole entry, looked up, the tested form may be a part): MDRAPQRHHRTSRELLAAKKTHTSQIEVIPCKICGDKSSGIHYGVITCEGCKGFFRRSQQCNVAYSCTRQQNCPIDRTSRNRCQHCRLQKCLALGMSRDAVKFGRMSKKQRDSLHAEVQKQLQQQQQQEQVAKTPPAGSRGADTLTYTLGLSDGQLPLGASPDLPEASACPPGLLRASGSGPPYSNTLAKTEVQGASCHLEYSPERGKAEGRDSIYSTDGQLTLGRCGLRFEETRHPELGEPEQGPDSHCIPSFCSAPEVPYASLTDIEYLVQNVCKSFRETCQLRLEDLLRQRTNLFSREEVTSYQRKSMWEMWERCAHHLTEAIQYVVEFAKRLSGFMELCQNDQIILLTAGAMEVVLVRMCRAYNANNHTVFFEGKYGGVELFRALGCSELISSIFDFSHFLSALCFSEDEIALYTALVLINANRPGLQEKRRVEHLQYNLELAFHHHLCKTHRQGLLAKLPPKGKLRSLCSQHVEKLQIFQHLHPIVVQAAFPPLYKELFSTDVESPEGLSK
#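 Compounds are pin-transferred onto Drosophila Schneider cells expressing a copper-inducible Gal4–ROR gamma transactivation domain fusion. After 1 hr, copper sulfate is added to 700 uM final; luciferase is read 20 hr later.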
# VP16 counter: counter-screen for ROR gamma inhibitors: Gal4-VP16 reporter. Drosophila S2 Gal4-VP16 UAS-luciferase, luminescence, 20 h. Potency, µM (highest dose often 53.6 µM), without a hit: at the highest dose activity, negative = inhibition, usual class: inhibitors. hit rate 3.5% among 310,000. AID 2546;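 note: Gal4-VP16 expression switched on by copper sulfate through the metallothionein promoter; potency is the fitted concentration of half-maximal effect; nearly all actives have a fitted effect of over 50% in size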
# LDHA inh: blocks human lactate dehydrogenase A; purified LDHA, NADH/diaphorase-resazurin fluorescence; stronger effect = lower value; AID 1347041; activity change, % (values are at about 110 or 230 µM); hit rate 0.15% among 480,000; in the data active = activity change below about -30%; inconclusive = mostly about -25% to -30%;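 note: plate controls were DMSO wells for no effect and wells without enzyme for full effect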
#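 LDH5 2 nM; NADH 0.06 mM, pyruvate 0.2 mM; 200 mM Tris pH 7.4, EDTA, Tween-20; 5 min RT. Detection: diaphorase 0.133 mg/mL + resazurin 37 µM, fluorescence ex540/em590 at 0 and 20 min; normalized to enzyme-free and DMSO wells.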
# IL-1B inflam inh: inhibitors of inflammasome signaling (IL-1 beta secretion). THP-1 LPS/ATP IL-1B secretion, AlphaLISA, 16 h; stronger effect = lower value. hit rate 4.7% among 360,000. activity change, % at 57.5 µM. AID 743279; in the data active = activity change below about -50%; inconclusive = mostly about -30% to -49%
#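 Secreted IL-1B measured by AlphaLISA bead assay after 16 h compound exposure of THP-1 cells; compounds (final up to 57.5 uM) added 1 h before LPS (250 ng/mL) and ATP (1.25 mM) stimulation; lower signal means less secretion.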
# TDP1 cell CPT: DT40-hTDP1 cell growth loss with CPT | chicken DT40 Tdp1-/-;hTDP1 cells + 20 nM CPT, ATP luminescence, 48 h | Potency, µM (titrated, usually from 46.2 µM), inactives show at the top dose activity change, negative = growth inhibition, most hits filed as inhibitors | hit rate 12% among 420,000; note: potency is the fitted concentration of half-maximal effect; nearly all actives have a fitted effect of over 55% in size
#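 Chicken DT40 Tdp1-/- cells stably complemented with human TDP1 were seeded at 400 cells/well in medium containing 20 nM camptothecin, exposed to pin-transferred compounds, and grown at 37 °C for at least 48 hr. Viability was read as ATP luminescence.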
# TDP1 cell noCPT: qHTS for Inhibitors of human tyrosyl-DNA phosphodiesterase 1 (TDP1): qHTS in cells in absence of CPT; DT40 Tdp1-/- hTDP1 cells, no CPT, ATP luminescence, 48 h; Potency, µM (doses to about 46.2 µM), for the others: at the highest dose activity change, negative = growth inhibition, most hits filed as inhibitors; hit rate 15% among 420,000; AID 686978, 2013; note: potency is the fitted concentration of half-maximal effect; nearly all actives have a fitted effect of over 55% in size
#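 Camptothecin absent (DMSO only). Human TDP1-complemented DT40 knockout cells, 400 cells/well, 37 °C for minimum 48 hr; ATP measured via CellTiter-Glo, 30 min dark incubation, luminescence.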
# * = called active by the depositor; ? = inconclusive; nt = no result shown; ! = not confirmed by another sample; [ ] = dose if it differs, or a comment. Shown are actives, neighbours in structure and some others; about 18% of the full set was active somewhere. Unless noted, calls come from the whole dose curve; as a rule, active = well fitted curve in the direction sought with a large enough effect; inconclusive = small, poorly fitted or top-dose-only effect, or another doubt; inactive = no such curve, though single readings can be large; an effect the other way counts as inactive or inconclusive. Unless noted, % is set by controls: 0 for no effect and ±100 for the full control effect.
SMILES,RORgamma inh,VP16 counter,LDHA inh,IL-1B inflam inh,TDP1 cell CPT,TDP1 cell noCPT
CN1C(=O)[C@H]2[C@@H](c3ccc(C(F)(F)F)cc3)N[C@]3(CCCN(CC4CCCCC4)C3=O)[C@H]2C1=O,nt,nt,1.6,-13.8,20.6µM*,10.3µM*
Cc1nc2c(C(=O)NCCC(C)C)cnn2c(C)c1Cc1c(F)cccc1Cl,nt,nt,-0.8,nt,20.6µM*,23.1µM*
CCOC(=O)c1c(-c2ccco2)csc1NC(=O)COC(=O)c1cnccn1,nt,nt,1.1,-8.1,-1.5%,?
CC(C)c1nnc2ccc(NCc3ccc(F)cc3)nn12,nt,nt,-5.9,nt,nt,nt
CNC(=S)Nc1cccc(C(=O)OC)c1,?,-4.5%,-5.8,nt,2.6%,-6.5%
CCOc1ccc(CN(C)C(=O)c2cccc(S(=O)(=O)Nc3ccccc3OC)c2)cc1OC,nt,nt,-1.8,-28.3,?,14.6µM*
CNC(=S)N=Nc1c(O)[nH]c2ccc(C(C)C)cc12,3.98µM*,2.82µM*,-2.8,0.0,?,18.4µM*
O=C(c1cccc(F)c1)N1CCC2(CC1)CCN(C(c1ccccc1)c1ccccc1)CC2,13.4%,4.4%,nt,nt,14.6µM*,23.1µM*
CSc1ccccc1NC(=O)CC(C)C,nt,nt,0.7,nt,nt,nt
Clc1ccccc1-c1nc2nc3ccccc3nc2n1-c1ccc2c(c1)OCO2,7.3%,3.5%,-1.2,-9.5,?,23.1µM*
CCOc1ccc(N/C(SCc2cccc([N+](=O)[O-])c2)=C(/C#N)C(N)=O)cc1,-1.6%,-7.6%,-0.4,-73.4*,?,20.6µM*
CN(C)c1ccc(C=Nc2ccc(Nc3ccccc3)cc2)cc1,nt,nt,7.8,nt,nt,nt
N#Cc1c(SCC(=O)O)nc(N2CCOCC2)c2c1CCCC2,16.7%,-1.6%,-5.5,5.0,-8.8%,-17.1%
CCCCOC(=O)COc1ccc2c(=O)c(Oc3ccc(OC)cc3)coc2c1,nt,nt,-2.4,nt,nt,nt
COc1ccc(S(=O)(=O)N(C)C)cc1NS(=O)(=O)c1ccc(F)c(F)c1F,4.47µM*,12.6µM*,-2.4,16.6,-3.2%,?
C=CCNC(=S)Nc1cc(C(F)(F)F)cc(C(F)(F)F)c1,nt,nt,2.8,nt,nt,nt
COc1ccc(NC(=O)C2CC(=O)N(C(C)C)C2)cc1S(=O)(=O)N1CCCCC1 (stereo unspecified),nt,nt,-14.4,nt,nt,nt
CCOC(=O)c1c(C)oc2nc(C)nc(NCCCN3CCN(c4ccccc4)CC3)c12,nt,nt,-11.2,nt,-17.4%,-1.7%
Cc1ccc(C(C(=O)NC2CCCCC2)N(C)c2ccccc2)cc1 (stereo unspecified),nt,nt,-11.8,nt,nt,nt
CCCC(=O)N1CCc2cc(OC)c(OC)cc2C1COc1ccc2c(C)cc(=O)oc2c1 (stereo unspecified),nt,nt,-2.4,nt,?,13µM*
Cc1cccc(COc2ncnc3nc[nH]c23)c1,?,2.3%,4.0,11.6,?,13µM*
O=C(NCc1ccccc1)C1CCN(S(=O)(=O)c2ccc3c(c2)CCCN3C(=O)C2CCC2)CC1,nt,nt,-7.2,nt,16.4µM*,?
COc1ccc(-n2ncc(C(=O)Nc3ccc(C)cc3Cl)c2C2CCN(C(=O)OC(C)(C)C)CC2)cc1,nt,nt,4.8,nt,16.4µM*,16.4µM*
COc1ccccc1CCn1cnc(C)c1CC(C)C,nt,nt,1.8,3.6,11.6µM*,6.51µM*
CCc1ccc(CNC(=O)C2COc3ccc(OC)cc3C2)cc1 (stereo unspecified),nt,nt,-9.8,nt,-19.0%,-21.3%
SMILES,RORgamma inh,VP16 counter,LDHA inh,IL-1B inflam inh,TDP1 cell CPT,TDP1 cell noCPT
CCN1CCN(C(c2cccs2)C(C)NC(=S)Nc2cc(C)ccc2C)CC1 (stereo unspecified),?,-17.7%,-3.9,-8.0,?,-0.8%
N#Cc1cn(CCCOc2ccccc2)c2ccccc12,-14.3%,-11.3%,-1.0,-19.6,9.2µM*,23.1µM*
CCCCc1ccc(-n2nc3ccc(NC(=O)c4cc5ccccc5o4)cc3n2)cc1,nt,nt,-4.2,nt,?,10.3µM*
O=C1C2C3CC(C(Br)C3Br)C2C(=O)N1c1ccccn1 (stereo unspecified),-5.6%,-5.4%,-4.9,1.8,-12.9%,-9.8%
CCC1=Nc2cc(C(=O)NCc3ccco3)ccc2Sc2ccc(Cl)cc21,-5.8%[10 µM],5.2%,-2.9,29.1,1.3µM*,1.03µM*
O=C(CSc1nc2nc(-c3cccs3)cc(C(F)(F)F)c2c(=O)[nH]1)Nc1ccc(F)c(F)c1,?,?,-9.7,0.0,6.51µM*,4.11µM*
CC(C)C[C@@H](CN1CCCC1CN1C(=S)NC[C@@H]1Cc1ccccc1)N1C[C@H](Cc2ccc(O)cc2)N(CCc2ccccc2)C1=S (stereo partly specified),nt,nt,-4.0,8.7,18.4µM*,?
CCC(c1nnnn1-c1c(C)cccc1C)N1CCN(c2cccc(C(F)(F)F)n2)CC1 (stereo unspecified),nt,nt,-8.0,70.6,?,14.6µM*
Cc1cccc(CNC(=O)C2CCN(S(=O)(=O)c3ccc4c(c3)CCCN4C(=O)C3CCC3)CC2)c1,nt,nt,-2.1,nt,13µM*,8.2µM*
COc1ccc(CN(CCC(c2ccccc2)c2ccc(OC(C)C)cc2)C(=O)CCl)cc1OC (stereo unspecified),12.6µM*,?,-1.1,-98.5*,2.06µM*,2.91µM*
C(=NN=C1c2ccccc2-c2ccccc21)c1c[nH]c2ccccc12,nt,nt,-0.6,-102.7*,?,?
Cn1c(SCC(=O)N2CCN(c3ccccc3)CC2)nnc1-c1c[nH]c2ccccc12,18.0%,?,1.3,-8.8,?,?
O=C(C1CCC1)N1CCc2cc(S(=O)(=O)NCC3COc4ccccc4O3)ccc21 (stereo unspecified),?,?,-2.7,-14.0,?,-28.4%
CCC(C)c1ccc(NC(=O)CSc2ncnc3ccccc23)cc1 (stereo unspecified),nt,nt,4.3,nt,nt,nt
O=c1[nH]cnc2c1ncn2C1OC(CO)C(O)C1O (stereo unspecified),-3.3%,-4.3%,-3.6,-3.5,0.581µM*!,0.82µM*!
CCOCCCn1c(=S)[nH]c2cc(C(=O)N3CCN(C)CC3)ccc2c1=O,1.5%,-2.4%,-13.6,17.8,-28.5%,-7.7%
COc1cccc(NC(=O)c2ccc(NCCCN3CCC(C)CC3)c([N+](=O)[O-])c2)c1,-18.4%,-20.7%,-9.6,-64.5*,?,16.4µM*
COc1ccc(/C=C2\SC(=Nc3ccccc3Cl)NC2=O)c(OC)c1,nt,nt,0.6,-52.3*,25.9µM*,14.6µM*
O=C(NCc1ccco1)c1ccc2c(c1)N(Cc1ccccc1)C(=O)c1ccccc1S2,nt,nt,-5.1,nt,-25.1%,-17.9%
N#Cc1ccc(Oc2ccc(-c3nc4ccccc4nc3-c3ccccc3)cc2)cc1C#N,7.9%,-10.7%,-1.3,-4.0,9.2µM*,18.4µM*
COc1cccc(SCC(=O)c2ccc3c(c2)NC(=O)CO3)c1,nt,nt,9.3,nt,nt,nt
CC(=O)NCCC12CC3CC(CC(C3)C1)C2,nt,nt,2.4,nt,nt,nt
O=C(Nc1ccc(Cl)cn1)c1cccc(F)c1,-10.9%,-0.7%,-3.3,11.1,7.31µM*,4.61µM*
Nc1cccc2cccc(S(=O)(=O)O)c12,nt,nt,69.6,nt,nt,nt
COc1cc(OC)cc(C(=O)N2CCN(Cc3ccccc3C(F)(F)F)CC2)c1,17.9%,-4.6%,-7.5,-4.3,?,?
